# PubChem BioAssay (Tox21)
# Inconclusive results are not listed. Where a call stands in place of a potency, no number is given. Some compounds were tested as several samples or in several runs, with calls that do not always agree. The source made the active and inactive calls. Unless noted, the call rests on the fitted dose curve; in most records, active means well fitted curve in the direction sought with a large enough effect in the repeat runs; inconclusive means weak or mixed curves; inactive means no such curve, though single readings can be large; an effect the other way counts as inactive or inconclusive.
# How the values were obtained:
# [1] = qHTS assay to identify small molecule antagonists of the estrogen related receptor (ERR) signaling pathway from Tox21 library - cell viability counter screen (AID 1224834); further: nearly all actives have a fitted effect of over 30% in size
# Outline: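 ERR reporter cells were plated 6 h before compound addition, then exposed to test compounds in DMSO for 17.5 h at 37 C. Viability was read as CellTiter-Fluor fluorescence after a 30-minute incubation at 37 C.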
# [2] = target: Luciferin 4-monooxygenase (Photinus pyralis) (UniProt P08659); experiment: qHTS assay to identify small molecule inhibitors of firefly luciferase (AID 1224835); further: nearly all actives have a fitted effect of over 25% in size; further: potency means the concentration at half of the fitted maximal effect
# Outline: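 Biochemical qHTS: compounds run as interplate titrations against purified firefly enzyme, with D-luciferin and ATP each at its KM concentration. Light output recorded by CCD imaging.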
# [3] = qHTS assay to identify small molecule agonists of the constitutive androstane receptor (CAR) signaling pathway - cell viability counter screen (AID 1224836); further: series mostly up to about 92 µM; nearly all actives have a fitted effect of over 45% in size
# Outline: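 HepG2 cells stably carrying hCAR and a CYP2B6-2.2kb reporter; 15-concentration compounds plus PK11195 (final 0.75 uM), 23 hr at 37 C/5% CO2. Viability read by CellTiter-Fluor fluorescence.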
# [4] = qHTS assay to identify small molecule antagonists of the constitutive androstane receptor (CAR) signaling pathway - cell viability counter screen (AID 1224837); further: series mostly up to about 92 µM; nearly all actives have a fitted effect of over 45% in size
# Outline: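 HepG2 cells stably expressing hCAR and a CYP2B6-2.2kb reporter were plated and pre-incubated 4 hr at 37 C/5% CO2, then given compounds at 15 concentrations plus 50 nM CITCO (final). After 23 hr, viability was read by CellTiter-Fluor fluorescence.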
# [5] = qHTS assay to identify small molecule antagonists of the estrogen related receptor signaling pathway with the pleiotropic PPARgamma coactivator (PGC) from Tox21 10K library - cell viability counter screen (AID 1224840; active means well fitted cell-killing curve with a large enough effect in the repeat runs, not every such curve was filed as active; further: nearly all actives have a fitted effect of over 40% in size)
# Outline: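 PGC/ERR cells were seeded at 2,000 cells/well and left 6 hours at 37 C/5% CO2 before pin-tool addition of compounds in DMSO. After 17.5 hours at 37 C, CellTiter-Fluor was added and fluorescence read 30 minutes later.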
# [6] = target: Thyrotropin receptor (Homo sapiens) (UniProt P16473); experiment: qHTS assay to identify small molecule agonists of the thyroid stimulating hormone receptor (TSHR) signaling pathway (AID 1224843; calls by dose curve; further: nearly all actives have a fitted effect of over 45% in size)
# Outline: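 TSHR-HEK293 cells in agonist mode, 30 min room-temperature step, then cAMP measured by competitive HTRF (cAMP-d2 with anti-cAMP cryptate) after 1 h at room temperature. Tested at 15 concentrations in triplicate.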
# [7] = qHTS assay to identify small molecule agonists of the hypoxia (HIF-1) signaling pathway - cell viability counter screen (AID 1224844; calls by dose curve; further: nearly all actives have a fitted effect of over 50% in size)
# Outline: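 HRE-bla ME-180 cells in medium with 0.5% dialyzed FBS were preincubated 5 hrs at 37C, exposed to compounds for 17 hrs, then viability was read as CellTiter-Glo luminescence after 30 min at room temperature, in the reporter wells.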
# [8] = qHTS assay to identify small molecule agonists of H2AX (AID 1224845; active means well fitted activation curve with a large enough effect in the signal ratio in the repeat runs, not every such curve was filed as active; the % refers to the signal ratio)
# Outline: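 Wild-type CHO-K1 cells, plated overnight, exposed 3hr at 37C to 15 concentrations (0.76% DMSO final). Lysed, then HTRF anti-pH2AX (S139) cryptate and anti-H2AX-d2 antibodies, 24 hr room temperature; 665/620 nm emission read.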
# [9] = qHTS assay to identify small molecule agonists of the hypoxia (HIF-1) signaling pathway (AID 1224846; active means well fitted activation curve with a large enough effect in the signal ratio in the repeat runs, not every such curve was filed as active; the % refers to the signal ratio)
# Outline: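 HRE-bla ME-180 cells (beta-lactamase reporter under hypoxia response element) were plated at 2,000 cells/well in medium with 0.5% dialyzed FBS, rested 5 hrs, then given compounds in DMSO for 17 hrs at 37C, 5% CO2. Reporter induction was read with CCF4-AM FRET substrate.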
# [10] = qHTS assay to identify small molecule agonists of H2AX - cell viability counter screen (AID 1224847; calls by dose curve; further: top concentration of the series differs between compounds; nearly all actives have a fitted effect of over 30% in size)
# Outline: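 CHO-K1 cells plated overnight at 37C, then exposed 3 h at 37C to compounds at 15 concentrations (0.76% DMSO final). Viability by CellTiter-Glo luminescence after 30 min at room temperature.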
# [11] = qHTS RealTime-Glo MT Cell Viability Assay in HepG2 cells - 24 hour (AID 1224867); further: nearly all actives have a fitted effect of over 50% in size
# Outline: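 Compound treatment began 5 h after plating HepG2 cells (600/well) with NanoLuc luciferase and prosubstrate. Plates stayed at 37 C for 40 h; luminescence was captured at six time points, 0 h through 40 h.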
# [12] = qHTS RealTime-Glo MT Cell Viability Assay in HEK293 cells - 32 hour (AID 1224868); further: top concentration of the series differs between compounds; nearly all actives have a fitted effect of over 50% in size
# Outline: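 Quantitative high-throughput screen of the Tox21 10K library in HEK293: cells and RealTime-Glo reagents plated together, compound added at 5 h, luminescence monitored through 40 h at 37 C.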
# [13] = A CellTox Green Cytotoxicity Assay to monitor cytotoxicity in HEK293 cells - 0 hour (AID 1224869); further: nearly all actives have a fitted effect of over 50% in size
# Outline: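 HEK293 cells premixed with CellTox Green dye were seeded at 600 cells/well and left 5 h at 37 C/5% CO2 before pin transfer of 23 nL compound in DMSO. Fluorescence from dye bound to dead-cell DNA was read during 40 h treatment.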
# [14] = target: Nuclear receptor subfamily 1 group I member 3 (Homo sapiens) (UniProt Q14994); experiment: qHTS assay to identify small molecule antagonists of the constitutive androstane receptor (CAR) signaling pathway (AID 1224838); further: nearly all actives have a fitted effect of over 40% in size
# Outline: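 HepG2 cells stably co-transfected with hCAR and a CYP2B6-2.2kb luciferase reporter were seeded 4 h before compound addition at 15 concentrations. Cells were stimulated with 50 nM CITCO (final) for 24 h at 37 C; luciferase luminescence was then read.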
# [15] = target: Nuclear receptor subfamily 1 group I member 3 (Homo sapiens) (UniProt Q14994); experiment: qHTS assay to identify small molecule agonists of the constitutive androstane receptor (CAR) signaling pathway (AID 1224839);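 further: HepG2 cells stably carrying human CAR and a CYP2B6 luciferase reporter; series mostly up to about 92 µM; nearly all actives have a fitted effect of over 15% in size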
# Outline: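 HepG2 cells stably co-transfected with hCAR and a CYP2B6-2.2kb luciferase reporter; compounds at 15 concentrations with 0.75 uM PK11195 present. After 24 hr at 37 C, luciferase read by ONE-Glo luminescence.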
# [16] = qHTS assay to identify small molecule antagonists of the estrogen related receptor signaling pathway with the pleiotropic PPARgamma coactivator (PGC) from Tox21 10K library (AID 1224841; call rule not given here; further: potency means the concentration at half of the fitted maximal effect)
# Outline: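 PGC/ERR reporter cells were seeded at 2,000 cells/well and held 6 hours at 37 C/5% CO2 before pin-tool addition of compounds in DMSO. After 18 hours at 37 C, One-Glo was added and luminescence read after 30 minutes at room temperature.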
# [17] = qHTS assay to identify small molecule agonists of the estrogen related receptor signaling pathway with the pleiotropic PPARgamma coactivator (PGC) from Tox21 10K library (AID 1224842); further: nearly all actives have a fitted effect of over 15% in size
# Outline: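 PGC/ERR reporter cell line, 2,000 cells per well, incubated 6 h at 37 C before 23 nL compound in DMSO was added. After 18 h at 37 C, One-Glo luminescence read following 30 min at room temperature.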
# [18] = qHTS assay to identify small molecule antagonists of the estrogen related receptor (ERR) signaling pathway from Tox21 library (AID 1224848); further: nearly all actives have a fitted effect of over 50% in size
# Outline: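 ERR reporter cell line (from NTP) seeded 2,000 cells/well, rested 6 h at 37 C/5% CO2, then pin-dosed with compounds in DMSO. After 18 h at 37 C, ONE-Glo added; luminescence read after 30 min at room temperature.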
# [19] = qHTS assay to identify small molecule agonists of the estrogen related receptor (ERR) signaling pathway from Tox21 library (AID 1224849; calls by dose curve; further: nearly all actives have a fitted effect of over 15% in size)
# Outline: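 ERR reporter cell line (NTP) seeded, rested 6 h at 37 C/5% CO2, then pinned with Tox21 compounds in DMSO. After 18 h at 37 C, ONE-Glo luciferase luminescence was read following 30 min at room temperature.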
# Nuclear receptor subfamily 1 group I member 3 (Homo sapiens), sequence (Q14994 whole entry, looked up): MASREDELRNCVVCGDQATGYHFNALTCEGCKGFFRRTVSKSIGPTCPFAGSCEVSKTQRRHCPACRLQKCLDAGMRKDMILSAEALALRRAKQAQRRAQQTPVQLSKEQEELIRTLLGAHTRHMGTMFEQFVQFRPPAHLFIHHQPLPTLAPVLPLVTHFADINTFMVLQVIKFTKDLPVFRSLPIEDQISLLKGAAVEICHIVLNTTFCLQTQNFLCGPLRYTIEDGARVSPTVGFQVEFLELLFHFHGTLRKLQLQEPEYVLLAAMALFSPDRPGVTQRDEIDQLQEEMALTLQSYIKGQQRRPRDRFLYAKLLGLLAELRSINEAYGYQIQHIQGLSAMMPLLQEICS
# Luciferin 4-monooxygenase (Photinus pyralis), sequence (P08659 whole entry, looked up): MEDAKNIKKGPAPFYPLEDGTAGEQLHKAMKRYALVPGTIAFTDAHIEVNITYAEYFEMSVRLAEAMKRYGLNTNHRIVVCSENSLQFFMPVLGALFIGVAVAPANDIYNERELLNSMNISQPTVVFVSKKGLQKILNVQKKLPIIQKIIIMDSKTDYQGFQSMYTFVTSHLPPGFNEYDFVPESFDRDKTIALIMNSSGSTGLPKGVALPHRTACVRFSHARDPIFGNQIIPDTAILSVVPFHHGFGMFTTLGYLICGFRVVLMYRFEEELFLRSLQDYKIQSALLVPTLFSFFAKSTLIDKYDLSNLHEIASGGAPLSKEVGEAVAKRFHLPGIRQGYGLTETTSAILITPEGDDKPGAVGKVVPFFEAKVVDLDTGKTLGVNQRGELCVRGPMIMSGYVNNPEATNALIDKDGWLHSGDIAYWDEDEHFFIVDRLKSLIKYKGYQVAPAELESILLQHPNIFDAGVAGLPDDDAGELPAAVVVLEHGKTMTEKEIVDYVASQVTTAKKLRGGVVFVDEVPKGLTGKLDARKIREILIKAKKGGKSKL
# Thyrotropin receptor (Homo sapiens), sequence (P16473 whole entry, looked up): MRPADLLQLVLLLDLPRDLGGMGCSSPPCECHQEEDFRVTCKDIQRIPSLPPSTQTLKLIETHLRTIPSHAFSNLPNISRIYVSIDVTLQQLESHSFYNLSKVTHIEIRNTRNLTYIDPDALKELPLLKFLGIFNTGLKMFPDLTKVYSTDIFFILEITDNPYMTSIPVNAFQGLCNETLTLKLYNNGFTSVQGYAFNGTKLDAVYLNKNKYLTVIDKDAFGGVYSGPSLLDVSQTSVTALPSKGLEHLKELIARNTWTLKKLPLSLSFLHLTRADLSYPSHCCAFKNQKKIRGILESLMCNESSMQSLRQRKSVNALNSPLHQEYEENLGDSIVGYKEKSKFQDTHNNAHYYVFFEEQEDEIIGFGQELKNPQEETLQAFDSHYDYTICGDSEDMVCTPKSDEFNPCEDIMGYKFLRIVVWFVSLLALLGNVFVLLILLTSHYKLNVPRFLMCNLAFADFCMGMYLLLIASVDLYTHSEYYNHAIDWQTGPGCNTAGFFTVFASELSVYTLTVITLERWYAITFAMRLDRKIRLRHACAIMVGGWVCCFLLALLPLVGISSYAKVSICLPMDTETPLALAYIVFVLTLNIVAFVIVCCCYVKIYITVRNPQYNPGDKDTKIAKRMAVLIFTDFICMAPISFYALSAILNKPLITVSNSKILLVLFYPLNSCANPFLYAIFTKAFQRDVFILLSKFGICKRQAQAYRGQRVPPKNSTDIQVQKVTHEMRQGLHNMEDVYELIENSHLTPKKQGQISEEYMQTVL
SMILES,Potency [1],Potency [2],Potency [3],Potency [4],Potency [5],outcome [6],outcome [7],outcome [8],outcome [9],outcome [10],Potency [11],Potency [12],outcome [13],outcome [14],Potency [15],Potency [16],outcome [17],outcome [18],outcome [19]
Brc1ccc(Br)c(Br)c1,inactive,inactive,inactive,inactive,inactive,inactive,inactive,inactive,inactive,inactive,inactive,inactive,inactive,–,–,–,–,–,–
NCCN1CCNCC1,inactive,inactive,inactive,inactive,–,inactive,inactive,inactive,inactive,inactive,inactive,inactive,–,inactive,inactive,–,–,–,–
Cc1ccc(S(=O)(=O)N=C=O)cc1,inactive,inactive,inactive,inactive,inactive,inactive,inactive,–,inactive,inactive,inactive,inactive,–,–,–,inactive,inactive,inactive,inactive
CC(C)CCCCCCCOC(=O)CCCCC(=O)OCCCCCCCC(C)C,inactive,–,inactive,inactive,inactive,inactive,inactive,inactive,inactive,inactive,inactive,inactive,inactive,inactive,inactive,–,–,–,–
CC(=O)CC(C)(C)O,inactive,inactive,inactive,inactive,–,inactive,inactive,–,inactive,inactive,inactive,inactive,–,–,–,inactive,inactive,inactive,inactive
N[C@H](Cc1c[nH]c2ccccc12)C(=O)O,inactive,inactive,inactive,inactive,inactive,inactive,inactive,inactive,inactive,inactive,inactive,inactive,inactive,–,–,–,–,–,–
CCCCCCCCCCCC(=O)OC,inactive,inactive,inactive,inactive,–,inactive,inactive,inactive,inactive,inactive,inactive,inactive,inactive,inactive,inactive,–,–,–,–
OC1C(O)C(O)C(O)C(O)C1O (stereo not drawn),inactive,inactive,inactive,inactive,–,inactive,inactive,inactive,inactive,inactive,inactive,inactive,inactive,–,–,–,–,–,–
CSc1ccc(Cl)cc1,inactive,inactive,inactive,inactive,–,inactive,inactive,–,inactive,inactive,inactive,inactive,inactive,inactive,inactive,–,–,–,–
NCCNCCN,inactive,inactive,inactive,inactive,–,–,inactive,–,inactive,inactive,inactive,inactive,–,inactive,inactive,inactive,inactive,inactive,inactive
CCCCCC(=O)O,inactive,inactive,inactive,inactive,inactive,inactive,inactive,inactive,inactive,inactive,inactive,inactive,inactive,–,–,54.5 µM (active) and inactive,inactive,inactive,inactive
COc1ccc([N+](=O)[O-])cc1N,inactive,inactive,inactive,inactive,–,–,inactive,inactive,inactive,inactive,inactive,inactive,–,inactive,inactive,–,–,–,–
NCCCCCCN,inactive,inactive,inactive,inactive,–,inactive,inactive,–,inactive,inactive,inactive,inactive,inactive,–,–,inactive,inactive,inactive,inactive
CC(C)=CCl,inactive,inactive,inactive,inactive,–,inactive,inactive,inactive,inactive,inactive,inactive,inactive,inactive,inactive,inactive,–,–,–,–
CCCCCCC=O,inactive,inactive,inactive,inactive,inactive,inactive,inactive,inactive,inactive,inactive,inactive,inactive,inactive,–,–,–,–,–,–
O=C1CCCC1,inactive,inactive,inactive,inactive,inactive,–,inactive,inactive,inactive,inactive,inactive,inactive,inactive,–,–,inactive,inactive,inactive,inactive
CCc1ccccc1CC,inactive,inactive,inactive,inactive,–,inactive,inactive,–,inactive,inactive,inactive,inactive,–,–,–,inactive,inactive,inactive,inactive
CCNc1ccccc1,inactive,28.8 µM (active) and inactive,inactive,inactive,–,inactive,inactive,inactive,inactive,inactive,inactive,inactive,inactive,inactive,inactive,–,–,–,–
c1ccc(Oc2ccccc2)cc1,inactive,–,inactive,inactive,inactive,inactive,inactive,inactive,inactive,inactive,inactive,inactive,–,inactive,inactive,–,–,–,–
CCOCCOCCOCCO,inactive,–,inactive,inactive,inactive,inactive,inactive,inactive,inactive,inactive,inactive,inactive,inactive,inactive,inactive,–,–,–,–
